Common to all, as to test: NCI-60 one-dose screen, 48 h (100 = growth as untreated, 0 = no growth, -100 = all killed)
What all share (conditions): 10 µM unless noted

Test [1] relates to NCI-H23 lung.
Test [2] relates to NCI-H226 lung.
Test [3] has as its system NCI-H322M lung.
Test [4] concerns HOP-62 NSCLC.
For test [5], the system named is NCI-H460 lung.
For test [6], the system named is HOP-92 NSCLC.
Test [7] concerns NCI-H522 lung.
Test [8] deals with A549/ATCC NSCLC.
In test [9] the test system is 786-0 renal.
Test [10] deals with DU-145 prostate.
For test [11], the system named is K-562 leukemia.
In test [12] the test system is MALME-3M melanoma.
For test [13], the system named is MDA-MB-231 breast.
Test [14] concerns RXF 393 renal.
In test [15] the test system is SF-268 CNS.
Test [16] deals with SF-295 CNS.
Test [17] has as its system SF-539 CNS.
In test [18] the test system is UACC-257 melanoma.
The subject of test [19] is M14 melanoma.

This is part of a sample that, as a whole, favours compounds with a hit. Of some 83,000 tested, about 20% had one in any assay.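 The endpoint reported here, percent growth, reads 100 for growth as untreated, 0 for no net growth and -100 for all cells dead.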 Values without a mark were called inactive. Activity calls are given as the source filed them. The calls were made as follows: active = growth percent below 10; inactive = the rest.

With `N#C/C(=C\c1ccc2c(c1)OCO2)n1nnc2ccccc21`, the growth in test [1] is 10.9%; in test [2] it was 8.93% (active); in test [3], 9.39% (active); in test [4], 28.7%; in test [5] it was 0.341% (active); in test [6], -2.71% (active). The growth in [7] was 14%; in test [8], 17.1%; in test [9], 6.58% (active); in test [10], -38% (active); in test [11], 14.2%; in [12] it was 25.8%. The growth is -31.9% (active) in test [13]; -44.8% (active) in test [14]; 22.9% in test [15]; -5.56% (active) in test [16]; -61.4% (active) in test [17]; 64.4% in test [18]. For the same compound, the growth in test [19] is 2.76% (active).
With `CCn1c(Sc2nnc(NC(C)=O)s2)nc2c1c(=O)n(C)c(=O)n2C`, the growth is 82.2% in [1]; 93.9% in test [2]; 96.5% in test [3]; 99.4% in test [4]; 103% in test [5]; 77.6% in test [6]. Moreover, the growth in [7] was 93.5%; in [8] it was 98.7%; in [9], 99.6%; in [10], 99.2%; in test [11], 95.6%; in test [12] it was 99.1%. Moreover, the growth is 96% in test [13]; 91.2% in test [14]; 90.8% in test [15]; 98% in [16]; 92.5% in [17]; 103% in [18]. Besides, in [19], the growth is 91.4%.
`Cc1cc(Cl)nc(N(CCCNc2ccnc3cc(Cl)ccc23)Cc2ccccn2)n1`: the growth in [1] is 33.6%; in test [2], 65%; in test [3], 68.7%; in [4], 64%; in [5], 48.7%; in [6], 30.6%. The growth in test [7] was 40%; in test [8], 56.1%; in test [9], 47.4%; in [10] it was 66.2%; in test [11], 4.3% (active); in [12] it was 73.2%. The growth is 53.4% in [13]; 41.8% in [14]; 74.6% in test [15]; 38.9% in [16]; 38.9% in test [17]; 53.5% in test [18]. The growth in [19] was 44.4%.
For `C=C(CNCCc1ccc(O)cc1)[C@@H]1CC[C@]2(COC3CCCCO3)CC[C@]3(C)[C@H](CC[C@@H]4[C@@]5(C)CCC(N)C(C)(C)[C@@H]5CC[C@]43C)[C@@H]12` (some centres not stated), the growth is -89.1% (active) in test [1]; -59.1% (active) in [2]; -95.1% (active) in [3]; -91.4% (active) in [4]; -84.2% (active) in test [5]; -73.9% (active) in test [6]. Further, the growth is -84.3% (active) in test [7]; -86.2% (active) in [8]; -79.4% (active) in [9]; -88.9% (active) in [10]; -73% (active) in test [11]; -83.9% (active) in test [12]. In addition, the growth in test [13] was -92.2% (active); in test [14], -83.9% (active); in [15] it was -71.6% (active); in test [16], -88% (active); in [17], -94.9% (active); in [18] it was -80.7% (active). In test [19], the growth was -88.6% (active).
For `COc1ccccc1C(=O)NC(=S)Nc1ccc(-c2nc3ccccc3[nH]2)cc1`, the growth is 58.4% in test [1]; 46.3% in test [2]; 80.7% in test [3]; 46.2% in test [4]; 4.59% (active) in test [5]; 101% in test [6]. The growth was 91.4% in test [7]; 58.7% in [8]; 41.5% in [9]; 42.9% in [10]; 48% in test [11]; 27.5% in test [12]. For the same compound, the growth in test [13] was -10.1% (active); in test [14], 49.1%; in test [15], 49.2%; in test [16], 61.3%; in test [17], 48.1%; in test [18], 94.3%. Further, the growth in test [19] was 54.3%.
Turning to `CN=C1C=CC(=C(c2ccc(N(C)C)cc2)c2ccc(N(C)C)cc2)C=C1`, the growth in test [1] is -8.66% (active); in test [2], 6.94% (active); in [3], -25.8% (active); in [4], -23.4% (active); in [5], -49.4% (active); in test [6] it was -39.1% (active). Moreover, the growth in [7] is -36.8% (active); in [8], -23.6% (active); in test [9], -63.1% (active); in test [10], -6.79% (active); in test [11], 2.18% (active); in test [12] it was -56.6% (active). Besides, the growth in test [13] is -46.9% (active); in [14], -50.8% (active); in test [15], -56.5% (active); in test [16] it was -30.4% (active); in [17] it was -38.3% (active); in test [18] it was -43% (active). Besides, the growth in [19] was -65.4% (active).
For the compound `O=C(/C=C/C12c3ccccc3C(c3ccccc31)C1C(=O)N(c3ccc(Cl)cc3)C(=O)C12)c1ccccn1` (configuration not stated), the growth in test [1] was -22.6% (active); in [2] it was -49.3% (active); in [3], 11.3%; in test [4] it was 5.06% (active); in test [5], -32.3% (active); in test [6], -53.7% (active). Besides, the growth in test [7] is -6.34% (active); in test [8], 5.63% (active); in test [9], -60.7% (active); in test [10], -86.5% (active); in test [11] it was 4.62% (active); in [12], -52% (active). Moreover, the growth was -16% (active) in test [13]; -88.6% (active) in [14]; 8.62% (active) in test [15]; -9.27% (active) in [16]; -52.7% (active) in test [17]; 2.58% (active) in [18]. Moreover, the growth in test [19] was -1.41% (active).
Consider `CN(C)c1ccc(/C=N/NC(=O)COc2cc(=O)n(C)c3ccccc23)cc1`, for which the growth in test [1] was 93.5%; in test [2] it was 105%; in [3], 105%; in test [4] it was 95.7%; in [5], 110%; in [6], 93.5%. In addition, the growth is 96.7% in [7]; 110% in test [8]; 105% in [9]; 110% in test [10]; 103% in [11]; 98.4% in test [12]. In addition, the growth in test [13] was 97.1%; in test [14], 93.4%; in test [15] it was 105%; in [16] it was 102%; in [17] it was 100%; in test [18] it was 112%. In test [19], the growth is 101%.

These data come from PubChem BioAssay (NCI).
